Data reported in the supplement of paper PMC11732987, “Enantioselective OTUD7B fragment discovery through chemoproteomics screening and high-throughput optimisation” (Communications Chemistry, 2025).

Legend:
Test in all cases: log2 ratio of Biotin-Ahx-Ub-VS probe labelling (fragment/DMSO); higher = less target engagement (more negative = stronger competition), active = hit call of the paper (q ≤ 0.05, log2 ratio ≤ -1)
Settings in all cases: compound concentration: 200 uM; treatment time: 3 h
USP19 = target: T1, USP19 (UniProt O94966)
T1 sequence (whole entry): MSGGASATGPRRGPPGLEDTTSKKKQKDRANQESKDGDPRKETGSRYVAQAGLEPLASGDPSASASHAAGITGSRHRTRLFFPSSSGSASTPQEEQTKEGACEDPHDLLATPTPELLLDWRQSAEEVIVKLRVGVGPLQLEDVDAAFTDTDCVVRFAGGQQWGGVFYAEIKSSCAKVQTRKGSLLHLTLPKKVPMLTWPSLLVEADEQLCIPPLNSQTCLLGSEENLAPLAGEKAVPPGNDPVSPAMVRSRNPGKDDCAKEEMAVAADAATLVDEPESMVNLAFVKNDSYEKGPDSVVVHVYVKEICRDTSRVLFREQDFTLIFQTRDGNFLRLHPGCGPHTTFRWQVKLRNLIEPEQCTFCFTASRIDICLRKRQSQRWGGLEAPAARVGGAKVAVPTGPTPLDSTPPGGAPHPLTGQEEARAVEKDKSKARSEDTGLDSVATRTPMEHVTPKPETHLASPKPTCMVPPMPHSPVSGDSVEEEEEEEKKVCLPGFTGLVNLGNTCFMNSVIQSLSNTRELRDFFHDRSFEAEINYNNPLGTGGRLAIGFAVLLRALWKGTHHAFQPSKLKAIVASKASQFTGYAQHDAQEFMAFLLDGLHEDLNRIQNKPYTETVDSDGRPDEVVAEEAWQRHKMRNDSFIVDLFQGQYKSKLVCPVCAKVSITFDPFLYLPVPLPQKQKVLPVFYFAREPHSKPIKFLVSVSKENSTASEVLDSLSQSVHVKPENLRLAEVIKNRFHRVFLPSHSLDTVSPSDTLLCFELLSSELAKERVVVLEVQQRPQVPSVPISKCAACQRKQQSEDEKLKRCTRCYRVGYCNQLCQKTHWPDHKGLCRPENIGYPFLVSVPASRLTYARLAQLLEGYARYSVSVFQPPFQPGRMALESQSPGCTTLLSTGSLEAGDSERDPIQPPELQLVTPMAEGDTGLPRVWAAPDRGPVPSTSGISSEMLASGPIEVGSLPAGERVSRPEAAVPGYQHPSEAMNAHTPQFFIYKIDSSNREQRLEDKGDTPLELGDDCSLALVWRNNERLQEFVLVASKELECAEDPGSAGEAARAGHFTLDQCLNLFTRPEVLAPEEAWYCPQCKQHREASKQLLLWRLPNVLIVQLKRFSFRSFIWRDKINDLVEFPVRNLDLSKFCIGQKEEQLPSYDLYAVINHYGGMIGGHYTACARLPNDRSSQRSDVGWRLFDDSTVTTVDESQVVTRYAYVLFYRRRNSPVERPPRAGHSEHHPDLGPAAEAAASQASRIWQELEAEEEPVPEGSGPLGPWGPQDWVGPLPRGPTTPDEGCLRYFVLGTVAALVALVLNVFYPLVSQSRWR
Method in brief: (§1)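 Triplicate samples of HEK293T lysate, 495 µg each, received fragment at 200 µM or vehicle for 3 h, followed by Biotin-Ahx-Ub-VS (0.5 µM final) for 1 h. After NeutrAvidin enrichment of labelled DUBs and LysC/trypsin digestion, peptides were run by diaPASEF LC-MS/MS. The values are average log2 fragment/vehicle ratios from global-median-normalised Spectronaut label-free quantities, tested by unpaired t-test on proteins having ≥2 unique peptides.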

USP24 = USP24 (UniProt Q9UPU5)
Sequence of USP24 (Q9UPU5 whole entry): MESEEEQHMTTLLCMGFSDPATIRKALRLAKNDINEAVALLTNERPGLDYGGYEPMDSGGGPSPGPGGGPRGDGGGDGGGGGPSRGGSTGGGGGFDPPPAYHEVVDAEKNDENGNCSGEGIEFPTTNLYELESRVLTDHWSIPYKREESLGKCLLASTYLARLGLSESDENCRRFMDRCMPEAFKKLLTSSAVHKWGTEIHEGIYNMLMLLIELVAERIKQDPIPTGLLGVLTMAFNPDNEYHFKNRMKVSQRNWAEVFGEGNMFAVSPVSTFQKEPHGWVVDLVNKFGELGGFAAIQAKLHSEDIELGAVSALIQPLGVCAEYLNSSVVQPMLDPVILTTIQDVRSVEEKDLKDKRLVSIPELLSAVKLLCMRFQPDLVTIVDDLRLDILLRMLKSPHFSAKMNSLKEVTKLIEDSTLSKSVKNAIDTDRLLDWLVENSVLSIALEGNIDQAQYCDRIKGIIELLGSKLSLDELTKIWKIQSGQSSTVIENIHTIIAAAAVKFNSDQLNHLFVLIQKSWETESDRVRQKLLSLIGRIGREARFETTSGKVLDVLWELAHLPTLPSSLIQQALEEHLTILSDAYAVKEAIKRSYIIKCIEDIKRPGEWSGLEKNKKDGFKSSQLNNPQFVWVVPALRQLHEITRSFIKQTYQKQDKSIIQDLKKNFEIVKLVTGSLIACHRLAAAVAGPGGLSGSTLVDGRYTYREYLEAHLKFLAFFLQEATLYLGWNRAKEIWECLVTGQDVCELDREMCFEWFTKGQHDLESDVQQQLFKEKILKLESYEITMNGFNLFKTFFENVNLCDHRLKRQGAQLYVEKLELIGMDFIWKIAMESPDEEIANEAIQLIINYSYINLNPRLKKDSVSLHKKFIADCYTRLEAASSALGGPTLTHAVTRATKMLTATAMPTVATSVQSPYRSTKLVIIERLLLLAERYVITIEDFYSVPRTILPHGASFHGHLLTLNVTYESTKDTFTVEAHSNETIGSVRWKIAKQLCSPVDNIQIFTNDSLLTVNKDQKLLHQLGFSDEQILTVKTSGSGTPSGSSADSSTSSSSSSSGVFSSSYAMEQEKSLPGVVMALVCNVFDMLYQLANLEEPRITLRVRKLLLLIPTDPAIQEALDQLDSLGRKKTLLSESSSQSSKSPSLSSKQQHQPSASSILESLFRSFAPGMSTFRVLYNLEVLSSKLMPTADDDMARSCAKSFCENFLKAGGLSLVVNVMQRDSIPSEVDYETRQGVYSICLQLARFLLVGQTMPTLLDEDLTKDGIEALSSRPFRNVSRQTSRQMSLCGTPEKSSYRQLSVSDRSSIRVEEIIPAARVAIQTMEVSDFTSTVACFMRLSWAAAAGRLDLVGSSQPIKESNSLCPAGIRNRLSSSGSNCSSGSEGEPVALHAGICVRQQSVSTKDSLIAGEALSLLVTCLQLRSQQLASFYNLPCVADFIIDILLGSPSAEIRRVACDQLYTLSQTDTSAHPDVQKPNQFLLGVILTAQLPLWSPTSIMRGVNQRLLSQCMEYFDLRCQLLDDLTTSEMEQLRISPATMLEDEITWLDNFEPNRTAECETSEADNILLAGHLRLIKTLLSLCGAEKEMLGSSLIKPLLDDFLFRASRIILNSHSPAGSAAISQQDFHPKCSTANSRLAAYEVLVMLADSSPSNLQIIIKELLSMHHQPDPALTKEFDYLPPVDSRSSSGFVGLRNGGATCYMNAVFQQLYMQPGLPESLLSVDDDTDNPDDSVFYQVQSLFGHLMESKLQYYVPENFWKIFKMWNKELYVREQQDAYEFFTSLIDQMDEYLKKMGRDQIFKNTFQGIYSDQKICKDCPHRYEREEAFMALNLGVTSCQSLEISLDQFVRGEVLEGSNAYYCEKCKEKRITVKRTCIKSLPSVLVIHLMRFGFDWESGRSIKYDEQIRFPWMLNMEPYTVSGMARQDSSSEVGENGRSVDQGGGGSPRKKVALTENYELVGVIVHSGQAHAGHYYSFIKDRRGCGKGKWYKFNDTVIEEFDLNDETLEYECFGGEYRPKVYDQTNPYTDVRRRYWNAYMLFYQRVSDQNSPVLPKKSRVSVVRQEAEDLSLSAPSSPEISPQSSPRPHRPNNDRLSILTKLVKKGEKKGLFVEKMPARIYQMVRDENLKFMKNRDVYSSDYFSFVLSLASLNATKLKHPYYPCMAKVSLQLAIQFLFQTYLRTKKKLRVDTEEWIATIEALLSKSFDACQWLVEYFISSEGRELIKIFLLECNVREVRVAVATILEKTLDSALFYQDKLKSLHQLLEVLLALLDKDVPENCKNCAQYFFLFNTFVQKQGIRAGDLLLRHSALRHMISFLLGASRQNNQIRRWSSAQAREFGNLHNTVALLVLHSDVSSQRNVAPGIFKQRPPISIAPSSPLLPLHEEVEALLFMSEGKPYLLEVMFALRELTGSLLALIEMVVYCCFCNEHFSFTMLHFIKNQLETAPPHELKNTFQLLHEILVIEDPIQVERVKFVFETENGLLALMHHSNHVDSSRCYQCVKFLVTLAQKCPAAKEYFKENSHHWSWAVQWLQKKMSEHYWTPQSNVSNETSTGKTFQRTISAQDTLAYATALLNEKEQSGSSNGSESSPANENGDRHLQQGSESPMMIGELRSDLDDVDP
Method in brief: as §1

USP25 = target: T2, USP25 (UniProt Q9UHP3)
T2 sequence (whole entry): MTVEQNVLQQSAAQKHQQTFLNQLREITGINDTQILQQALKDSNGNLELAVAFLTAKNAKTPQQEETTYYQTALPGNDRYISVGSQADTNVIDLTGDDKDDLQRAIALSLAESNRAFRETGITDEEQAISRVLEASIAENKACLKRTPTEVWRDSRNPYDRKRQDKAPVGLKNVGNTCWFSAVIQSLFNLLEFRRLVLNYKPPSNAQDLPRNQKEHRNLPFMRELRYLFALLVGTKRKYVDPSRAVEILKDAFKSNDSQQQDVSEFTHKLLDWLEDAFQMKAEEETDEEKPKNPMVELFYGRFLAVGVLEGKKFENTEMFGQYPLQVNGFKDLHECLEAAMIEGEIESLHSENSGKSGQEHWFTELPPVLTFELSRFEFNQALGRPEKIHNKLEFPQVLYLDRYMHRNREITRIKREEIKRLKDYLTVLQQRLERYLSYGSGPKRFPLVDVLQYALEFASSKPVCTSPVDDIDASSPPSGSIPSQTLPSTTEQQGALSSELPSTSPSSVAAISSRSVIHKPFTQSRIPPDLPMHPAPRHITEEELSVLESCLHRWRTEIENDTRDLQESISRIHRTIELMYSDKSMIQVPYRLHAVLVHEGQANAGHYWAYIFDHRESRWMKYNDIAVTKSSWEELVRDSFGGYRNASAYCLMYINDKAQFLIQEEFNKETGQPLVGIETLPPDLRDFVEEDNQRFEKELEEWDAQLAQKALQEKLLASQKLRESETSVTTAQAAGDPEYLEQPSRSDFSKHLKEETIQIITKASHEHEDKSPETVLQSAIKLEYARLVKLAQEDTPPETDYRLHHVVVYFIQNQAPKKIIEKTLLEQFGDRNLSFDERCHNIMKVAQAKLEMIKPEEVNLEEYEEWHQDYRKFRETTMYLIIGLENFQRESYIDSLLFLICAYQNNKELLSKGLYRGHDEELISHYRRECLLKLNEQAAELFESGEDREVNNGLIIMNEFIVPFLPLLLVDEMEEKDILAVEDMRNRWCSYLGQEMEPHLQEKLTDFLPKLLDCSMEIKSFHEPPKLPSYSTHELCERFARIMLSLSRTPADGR
Method in brief: as §1

USP28 = target: T3, USP28 (UniProt Q96RU2)
T3 sequence (whole entry): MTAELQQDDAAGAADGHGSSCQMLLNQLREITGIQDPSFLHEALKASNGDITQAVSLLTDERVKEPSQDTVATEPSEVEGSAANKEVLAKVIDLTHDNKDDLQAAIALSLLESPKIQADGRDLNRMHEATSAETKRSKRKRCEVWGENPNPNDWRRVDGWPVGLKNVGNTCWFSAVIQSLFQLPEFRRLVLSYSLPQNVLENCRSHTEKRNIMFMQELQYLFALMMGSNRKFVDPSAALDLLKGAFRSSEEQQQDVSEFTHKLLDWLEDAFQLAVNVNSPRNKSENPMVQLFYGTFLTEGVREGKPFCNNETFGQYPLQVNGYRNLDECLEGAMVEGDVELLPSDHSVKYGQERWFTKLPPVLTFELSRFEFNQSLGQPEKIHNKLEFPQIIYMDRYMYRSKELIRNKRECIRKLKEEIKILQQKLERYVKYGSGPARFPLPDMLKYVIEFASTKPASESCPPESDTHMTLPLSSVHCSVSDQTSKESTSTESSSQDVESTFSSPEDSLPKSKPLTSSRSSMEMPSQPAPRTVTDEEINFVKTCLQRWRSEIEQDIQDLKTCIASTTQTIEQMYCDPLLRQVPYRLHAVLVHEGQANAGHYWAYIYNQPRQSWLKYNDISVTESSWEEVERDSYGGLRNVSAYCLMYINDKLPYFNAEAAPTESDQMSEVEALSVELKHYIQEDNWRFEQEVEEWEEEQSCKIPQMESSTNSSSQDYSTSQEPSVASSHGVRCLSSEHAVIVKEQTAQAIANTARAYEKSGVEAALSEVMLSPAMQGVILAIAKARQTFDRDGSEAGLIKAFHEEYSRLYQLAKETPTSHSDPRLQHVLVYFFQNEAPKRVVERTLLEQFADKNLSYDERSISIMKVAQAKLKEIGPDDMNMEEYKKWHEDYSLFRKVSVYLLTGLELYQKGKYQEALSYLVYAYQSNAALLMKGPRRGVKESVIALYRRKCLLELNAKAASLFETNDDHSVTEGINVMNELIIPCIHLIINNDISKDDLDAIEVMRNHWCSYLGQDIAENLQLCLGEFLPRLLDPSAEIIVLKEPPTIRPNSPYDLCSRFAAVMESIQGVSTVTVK
Method in brief: as §1

Measured: log2 ratio of Biotin-Ahx-Ub-VS probe labelling

CN1c2ccccc2C(NC(=O)CCl)CS1(=O)=O (centres undefined)
inactive: USP19 -0.159 | USP24 -0.201 | USP25 -0.52 | USP28 -0.788
